GPR151 ag – human GPR151 activation; PathHunter beta-arrestin GPR151 cells, luminescence; hit rate 1% among 650,000; Q8TDV0; activation, % at 11.2 µM; in the data active means activation above about 4.9%;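 further: 0% = median of compound wells and 100% = cells with positive control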
FBW7 act – human FBW7 E3 ligase activation, primary screen | Q969H0 | AlphaScreen FBW7–phospho-cyclin E peptide binding, activator screen | normalized activity (activation), % at 26.1 µM | hit rate 0.13% among 650,000 | AID 1259310; in the data active means normalized activity above about 1.9%;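 further: purified mutant Fbw7 with reduced substrate affinity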
TEAD-YAP inh – TEAD-YAP interaction inhibition. inhibition, % at 9.12 µM. hit rate 1.4% among 640,000. HEK-TIYL cells, TEAD-Gal4/YAP UAS-luciferase luminescence; in the data active means inhibition above about 32%;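 further: 0% = median of test compound wells and 100% = reference inhibitor wells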
MITF inh – human MITF inhibition, primary screen; hit rate 0.91% among 650,000; AlphaScreen MITF homodimerization, bead proximity signal; inhibition, % at 2.6 µM; O75030; in the data active means inhibition above about 50%;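 further: 0% = vehicle wells with protein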
Target sequence (O75030 whole entry, looked up): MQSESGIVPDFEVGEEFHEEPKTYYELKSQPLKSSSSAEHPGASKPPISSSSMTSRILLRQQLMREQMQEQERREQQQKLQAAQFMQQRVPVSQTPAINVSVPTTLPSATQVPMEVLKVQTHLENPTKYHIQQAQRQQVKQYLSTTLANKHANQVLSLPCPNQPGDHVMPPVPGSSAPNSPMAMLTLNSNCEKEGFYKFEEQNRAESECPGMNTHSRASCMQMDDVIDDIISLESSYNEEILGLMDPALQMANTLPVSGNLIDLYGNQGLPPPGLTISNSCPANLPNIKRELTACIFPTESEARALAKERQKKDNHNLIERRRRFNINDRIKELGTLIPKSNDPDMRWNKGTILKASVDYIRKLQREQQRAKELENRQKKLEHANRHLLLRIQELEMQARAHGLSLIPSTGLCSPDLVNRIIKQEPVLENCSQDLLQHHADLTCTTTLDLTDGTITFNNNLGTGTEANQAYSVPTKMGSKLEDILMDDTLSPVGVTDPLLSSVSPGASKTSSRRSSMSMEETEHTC
MITF inh conf – confirmation of human MITF inhibitors | AlphaScreen MITF homodimerization, biotin/His-MITF beads | hit rate 16% among 4,700 | shares compounds with MITF inh | inhibition, % at 2.6 µM;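 active means inhibition above a cutoff derived from the DMSO control wells, cut at about 28% in these data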;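 further: 0% = MITF dimer wells with DMSO only; inhibitors lower the bead chemiluminescence by keeping MITF from dimerizing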
AlphaScreen DR – counter-screen: compounds optically interfering with AlphaScreen | shares compounds with MITF inh | AlphaScreen optical interference counterscreen, cell-free | IC50, µM | hit rate 6% among 480 | AID 1259373; call rule not given here
AS interf ctr – AlphaScreen optical interference, counter-screen | hit rate 7.6% among 4,700 | AID 1259376 | inhibition, % at 2.6 µM | LysRS AlphaScreen counterscreen, signal interference, triplicate | shares compounds with MITF inh;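 active means inhibition above a cutoff derived from the DMSO control wells, cut at about 30% in these data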
Numbers without * were called inactive; . = no result shown; ! = not confirmed by another sample. Sampled rows, rich in hits. Any-hit rate of the full collection: about 3.5%.

SMILES | GPR151 ag | FBW7 act | TEAD-YAP inh | MITF inh | MITF inh conf | AS interf ctr | others
COc1ccc(/C=N/NC(=O)c2cccc(Br)c2)cc1 | -0.3 | -0.1 | -66.0 | 2.8 | . | .
COc1cc(CN2CCN(Cc3cccnc3)CC2)cc2c1OCO2 | -0.3 | -0.1 | 3.1 | 67.6* | 11.5 | 22.8
O=[N+]([O-])c1ccc(CN2CCC(N3CCN(CCO)CC3)CC2)cc1 | -0.8 | -0.2 | 5.1 | 53.2* | 10.6 | 10.3
CN(C(=O)Cc1nc(N)n[nH]1)C1(C(=O)Nc2ccccc2)CCCCC1 | -0.9 | -0.6 | -4.1 | 64.4* | 92.1* | 100.6*
COc1cccc(C2C(C#N)=C(N)OC3=C2C(=O)CC(c2ccccc2)C3)c1OC (stereo not drawn) | 0.1 | 0.6 | 6.4 | 26.1 | . | .
COc1cc(OC)cc(C(=O)N2CCN(Cc3ccccc3[N+](=O)[O-])CC2)c1 | -1.8 | -0.3 | 7.2 | 61.0* | -3.6 | 9.3
CCc1ccc(OCCCCCn2ccnc2)cc1 | -0.3 | -0.4 | 6.2 | 53.1* | -5.1 | -2.2
COc1ccc(C(CC(=O)O)NC(=O)OC(C)(C)C)cc1 (stereo not drawn) | -0.8 | -0.1 | 7.8 | -10.6 | . | .
CNS(=O)(=O)c1cccc(C(=O)OCC(=O)c2cc3ccccc3o2)c1 | 0.7 | 0.1 | -4.7 | -9.0 | . | .
COc1nccnc1NS(=O)(=O)c1ccc(NC(=O)c2ccc([N+](=O)[O-])c(C)c2)cc1 | -1.5 | -0.2 | 1.8 | 59.2* | 34.3* | -2.9 | AlphaScreen DR=>6.48
CC1CCN(CC(=O)Nc2ccc(N3CCCCCC3)cc2)CC1 | 3.7 | -0.1 | -2.5 | 52.3* | 19.6 | 33.3*
CC(=O)Nc1ccc(Nc2nc(NCCCN3CCCC3=O)nc3c2ncn3C2CCCCC2)cc1 | -2.7 | 0.0 | -11.2 | -3.3 | . | .
CCCCCNS(=O)(=O)c1cccc([N+](=O)[O-])c1 | -0.8 | -0.1 | 2.3 | 8.8 | . | .
O=c1c(=O)n(-c2ccccc2)ccn1Cc1ccccc1F | -2.9 | 0.1 | -0.8 | 6.6 | . | .
CCOC(=O)c1ccc(N2C(=O)C(Cl)=C(Nc3ccccc3C(=O)O)C2=O)cc1 | -1.6 | 0.6 | 23.3 | 56.4* | -7.6 | 2.6
CC1(C)Oc2ccc(C(=O)N3CCCCCC3)cc2N(CC(=O)NCc2ccccc2)C1=O | 0.7 | -0.1 | -4.8 | -9.9 | . | .
O=C(CSc1ncccc1C(=O)O)Nc1nc(-c2ccc(F)cc2)cs1 | -1.0 | 0.4 | 4.2 | 15.4 | . | .
COc1cc(NC(=O)c2nn3c(c2Cl)NC(c2cccs2)CC3C(F)(F)F)cc([N+](=O)[O-])c1 (stereo not drawn) | 0.2 | 0.0 | -3.5 | 73.5* | -5.3 | -7.7
C=CCNC(=S)NNC(=O)c1ccccc1OCCC | -1.0 | 0.3 | 1.9 | -13.1 | . | .
COC(=O)c1ccc2c(c1)C(=O)/C(=C/c1ccccc1OC)O2 | 1.7 | 0.1 | -2.7 | -2.2 | . | .
c1ccc(-c2ccc(CN3CCSCC3)cc2)cc1 | 0.2 | -0.4 | -7.3 | 11.7 | . | .
Cc1ncc(CO)c(/C=N/N=C/c2cccc(Cl)c2Cl)c1O | -0.7 | 0.5 | 8.3 | 53.4* | -4.1 | -3.5
CN(C)c1ccc(CNn2cnnc2)cc1 | 0.0 | 0.3 | -5.0 | 3.7 | . | .
Cc1cc(N2CCC(C)CC2)nc2ccc(NC(=O)CCC(=O)N3CCCC(C)C3)cc12 (stereo not drawn) | 0.0 | 0.0 | 11.2 | -3.5 | . | .
COc1ccc2c(c1)C1NC(=S)N(c3cccc(C)c3)C(C)(O2)C1C(=O)Nc1ccc(C)cc1C (stereo not drawn) | 0.6 | -0.2 | 6.0 | 56.6* | 30.8* | 20.3 | AlphaScreen DR=>5.71
SMILES | GPR151 ag | FBW7 act | TEAD-YAP inh | MITF inh | MITF inh conf | AS interf ctr | others
COc1cc(CN2CCN(Cc3cccc(C)c3)CC2)cc2c1OCO2 | 1.3 | 0.1 | 1.2 | 57.7* | 0.7 | -0.8
CSc1ccc(CN2CCN(Cc3ccco3)CC2)cc1 | -0.1 | 0.5 | 1.1 | 85.3* | -0.6 | -0.9
O=C(/C=C/c1ccco1)N1CCN(Cc2nc3ccccc3n2Cc2ccccc2)CC1 | -0.3 | -0.6 | -21.7 | 60.4* | 11.6 | 29.1
Ic1ccc(OCCN2CCNCC2)cc1 | -0.8 | -0.3 | 5.8 | 62.6* | -18.2 | -2.1
CN1C(=O)NC(c2ccccc2)(C(F)(F)F)N(C)C1=O (stereo not drawn) | -0.1 | 0.5 | 8.0 | 14.0 | . | .
c1ccc(CN2CCC(c3ccncc3)CC2)nc1 | 0.3 | -0.2 | 3.3 | 9.4 | . | .
Brc1cccc(OCCn2ccnc2)c1 | -0.7 | 0.1 | 8.6 | 51.5* | -1.8 | 7.3
Cc1[nH]c(=O)[nH]c1C(=O)CCCCC(=O)OCC(=O)c1ccc(Br)cc1 | 1.4 | -1.0 | 7.7 | 114.5* | 112.3* | 92.9*
COc1ccc2[nH]c(C)c(CN(C)C)c(=O)c2c1 | 0.0 | 0.0 | 14.6 | -3.5 | . | .
C/C(=N/NC(=O)c1cc(O)cc(O)c1)c1ccco1 | -0.9 | 0.1 | 0.3 | 5.0 | . | .
COC(=O)N/N=C\c1ccc(-c2cccc(C(=O)O)c2)o1 | -0.8 | 0.0 | -10.2 | 6.8 | . | .
O=S(=O)(c1ccccc1)c1nc(-c2ccc(F)cc2)oc1NCC1CCCO1 (stereo not drawn) | 1.7 | -0.2 | -2.7 | 0.7 | . | .
CC1CCC(N2CCN(Cc3ccc([N+](=O)[O-])cc3)CC2)CC1 (stereo not drawn) | -1.2 | 0.1 | 1.9 | 65.3* | 11.9 | 13.2
CCN(CC)c1nc(NCCc2ccc(O)cc2)nc(Nc2cccc(N(C)C)c2)n1 | 0.2 | -0.1 | 6.0 | 8.5 | . | .
CC1CCN(CC(=O)Nc2ccccc2N2CCOCC2)CC1 | -0.7 | 0.0 | 4.5 | 68.7* | 0.9 | 16.6
CCOc1ccccc1OCCOCCN1CC(C)OC(C)C1 (stereo not drawn) | -1.7 | 0.3 | 10.0 | 53.4* | 0.9 | 14.2
Cc1cc(N2CCOCC2)nc(SCC(=O)N2CCOCC2)n1 | 1.4 | -0.2 | 1.7 | 0.7 | . | .
O=C(CS(=O)(=O)Cc1ccccc1)Nc1nc2ccc([N+](=O)[O-])cc2s1 | 0.9 | -0.1 | 9.1 | -24.5 | . | .
COC(=O)c1ccc(CN(C)C2CCN(C)CC2)cc1 | -0.1 | 0.1 | -4.5 | 57.0* | 11.1 | 16.0
O=C1N=c2ccc([N+](=O)[O-])cc2=C1c1sc(NS(=O)(=O)c2ccccc2)nc1O | 0.0 | -0.3 | 8.0 | 64.2*! | 11.1 | 23.1
FC(F)(F)c1ccc(Nc2nc(NCCOc3ccccc3)c3[nH]cnc3n2)cc1 | -1.3 | -0.1 | -1.4 | -3.5 | . | .
O=c1[nH]c(-c2ccco2)nc2sc3c(c12)CCCC3 | -0.9 | 0.1 | -28.0 | 81.1* | 68.8* | -13.0 | AlphaScreen DR=>9.74
Cc1cccc(NCc2ccccc2O)c1C | 1.2 | 0.0 | -1.8 | 21.8 | . | .
COc1cc(CN2CCN(Cc3cc(OC)c4c(c3)OCO4)CC2)cc2c1OCO2 | 1.3 | -0.2 | -4.5 | 54.2* | 14.5 | 23.8
CC(C)C[C@H]1NC(=O)[C@H]2CN(CC(C)C)CCN2C1=O | 0.3 | -0.1 | -1.1 | 7.5 | . | .
SMILES | GPR151 ag | FBW7 act | TEAD-YAP inh | MITF inh | MITF inh conf | AS interf ctr | others
Cc1ccccc1NC(=O)c1cnn2ccccc12 | -2.5 | 0.9 | -55.9 | 10.9 | . | .
Oc1ccc2c(c1)C1CCCC1(N1CCOCC1)O2 (stereo not drawn) | 1.2 | -0.4 | 8.2 | 70.1* | 73.1* | -2.3 | AlphaScreen DR=>6.48
c1ccc(COc2ccc(OCCN3CCNCC3)cc2)cc1 | 1.8 | -0.3 | -11.3 | 70.5* | 6.1 | -3.5
O=C(NCCO)/C(=C\c1ccccc1)NC(=O)c1ccc(I)cc1 | -0.4 | 0.8 | 10.1 | 18.8 | . | .
CC(=O)N(C)c1ccc(NC(=O)NC2CCCCC2)cc1 | 0.5 | -0.1 | -42.7 | -3.8 | . | .
CCN1CCN(CCOCCOc2ccc(I)cc2)CC1 | 0.6 | 0.6 | 8.6 | 81.4* | 4.8 | 15.3
CCOC(=O)C1=C(C(=O)OCC)SC(=C2C(=S)C(C)(C)N(C)c3ccc(C)cc32)S1 | -0.9 | -0.6 | 2.4 | 42.0 | . | .
COc1ccc(CC(=O)N2CC(=O)Nc3ccccc32)cc1OC | 0.1 | 0.0 | 24.8 | 7.5 | . | .

Source: PubChem (The Scripps Research Institute Molecular Screening Center)
